# Measured values published in PMC7862700, “An all-to-all approach to the identification of sequence-specific readers for epigenetic DNA modifications on cytosine”.
# Experiments:
# Experiment in all cases: DAPPL (digital affinity profiling via proximity ligation, sequencing); 10 mM Tris-HCl pH 7.5, 50 mM NaCl, 1 mM DTT, 4% glycerol, room temperature, 30 min; GST-TFs on glutathione beads, 16-mer random dsDNA library, 0.1% formaldehyde crosslink after washing; high values mean tight binding
# Conditions in all cases: protein: recombinant; tags: N-terminal GST; dsDNA, one strand shown
# GABPA = target: T1, GABPA (Homo sapiens, UniProt Q06546 1-454)
# T1 sequence: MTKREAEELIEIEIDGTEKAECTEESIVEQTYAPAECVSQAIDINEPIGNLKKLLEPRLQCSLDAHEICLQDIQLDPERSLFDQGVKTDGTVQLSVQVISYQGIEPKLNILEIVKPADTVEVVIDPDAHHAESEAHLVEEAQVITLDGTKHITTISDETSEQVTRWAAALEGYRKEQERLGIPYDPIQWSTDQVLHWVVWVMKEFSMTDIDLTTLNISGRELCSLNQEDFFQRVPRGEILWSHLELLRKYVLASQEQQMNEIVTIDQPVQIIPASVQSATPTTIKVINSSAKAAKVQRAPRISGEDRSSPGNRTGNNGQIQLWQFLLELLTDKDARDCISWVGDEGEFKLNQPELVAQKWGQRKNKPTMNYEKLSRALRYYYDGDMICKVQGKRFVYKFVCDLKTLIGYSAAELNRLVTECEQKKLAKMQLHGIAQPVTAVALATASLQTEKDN
# Summary of the method: (§1)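 GST fusions of human transcription factors were expressed in yeast and captured with glutathione beads. Once given DNA barcodes and pooled alongside a tag-only sample, they were incubated for 30 min at room temperature with 200 nmole of a random double-stranded 16-mer DNA library in Tris/NaCl/DTT/glycerol buffer, then washed, crosslinked (0.1% formaldehyde), proximity-ligated, PCR-amplified and sequenced on an Illumina NextSeq500. The binding signal of each hexamer is its read frequency for a factor divided by its frequency for the tag-only sample.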
# ELF1 = ELF1 (Homo sapiens, UniProt P32519 1-619)
# Sequence of ELF1 (P32519 whole entry): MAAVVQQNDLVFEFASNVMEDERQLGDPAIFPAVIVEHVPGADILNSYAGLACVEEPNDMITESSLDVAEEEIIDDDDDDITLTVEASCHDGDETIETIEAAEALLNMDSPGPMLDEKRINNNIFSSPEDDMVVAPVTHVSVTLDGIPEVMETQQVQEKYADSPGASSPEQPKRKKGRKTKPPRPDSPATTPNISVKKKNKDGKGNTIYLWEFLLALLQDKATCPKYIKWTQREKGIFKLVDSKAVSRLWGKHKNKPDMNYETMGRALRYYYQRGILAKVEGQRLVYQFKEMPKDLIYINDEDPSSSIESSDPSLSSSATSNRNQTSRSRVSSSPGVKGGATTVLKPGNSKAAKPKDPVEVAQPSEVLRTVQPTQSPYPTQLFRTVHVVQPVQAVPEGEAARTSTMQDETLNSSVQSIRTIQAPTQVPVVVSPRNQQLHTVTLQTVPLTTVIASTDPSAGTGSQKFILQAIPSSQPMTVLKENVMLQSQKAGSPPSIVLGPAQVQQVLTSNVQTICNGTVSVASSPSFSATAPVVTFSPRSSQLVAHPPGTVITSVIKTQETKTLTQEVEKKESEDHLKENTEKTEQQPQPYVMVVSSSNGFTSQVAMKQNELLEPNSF
# Summary of the method: as §1
# EHF = target: T2, EHF (Homo sapiens, UniProt Q9NZC4 1-300)
# T2 sequence: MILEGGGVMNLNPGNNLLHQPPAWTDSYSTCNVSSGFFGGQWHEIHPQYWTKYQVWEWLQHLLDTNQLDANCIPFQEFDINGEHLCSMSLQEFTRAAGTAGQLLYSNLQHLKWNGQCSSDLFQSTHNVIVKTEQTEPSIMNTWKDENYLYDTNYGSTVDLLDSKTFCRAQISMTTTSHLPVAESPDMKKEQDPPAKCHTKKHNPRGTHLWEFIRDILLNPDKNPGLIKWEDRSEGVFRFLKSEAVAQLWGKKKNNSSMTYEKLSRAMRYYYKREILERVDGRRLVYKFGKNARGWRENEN
# Summary of the method: as §1
# SPIB = SPIB (Homo sapiens, UniProt Q01892 1-262)
# Sequence of SPIB (Q01892 whole entry): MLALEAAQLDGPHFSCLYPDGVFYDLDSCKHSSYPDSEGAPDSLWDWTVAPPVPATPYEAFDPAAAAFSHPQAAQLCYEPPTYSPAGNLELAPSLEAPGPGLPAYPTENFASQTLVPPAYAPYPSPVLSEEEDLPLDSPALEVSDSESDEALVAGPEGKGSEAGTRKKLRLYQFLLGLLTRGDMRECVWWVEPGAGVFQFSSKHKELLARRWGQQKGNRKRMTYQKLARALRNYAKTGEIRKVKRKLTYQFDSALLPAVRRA
# Summary of the method: as §1
# ELK3 = target: T3, ELK3 (Homo sapiens, UniProt P41970 1-407)
# T3 sequence: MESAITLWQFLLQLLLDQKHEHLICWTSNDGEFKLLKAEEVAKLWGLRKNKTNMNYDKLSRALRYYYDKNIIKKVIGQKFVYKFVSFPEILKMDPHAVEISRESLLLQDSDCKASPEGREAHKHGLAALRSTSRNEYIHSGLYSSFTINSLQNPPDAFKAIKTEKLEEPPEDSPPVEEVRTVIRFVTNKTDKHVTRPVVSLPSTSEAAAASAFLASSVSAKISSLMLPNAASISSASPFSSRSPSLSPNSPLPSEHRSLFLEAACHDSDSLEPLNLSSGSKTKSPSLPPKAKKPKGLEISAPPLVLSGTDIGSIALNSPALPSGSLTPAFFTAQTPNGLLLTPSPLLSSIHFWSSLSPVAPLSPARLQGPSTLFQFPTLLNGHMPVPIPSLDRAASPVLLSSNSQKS
# Summary of the method: as §1
# ETV5 = ETV5 (Homo sapiens, UniProt P41161 1-510)
# Sequence of ETV5 (P41161 whole entry): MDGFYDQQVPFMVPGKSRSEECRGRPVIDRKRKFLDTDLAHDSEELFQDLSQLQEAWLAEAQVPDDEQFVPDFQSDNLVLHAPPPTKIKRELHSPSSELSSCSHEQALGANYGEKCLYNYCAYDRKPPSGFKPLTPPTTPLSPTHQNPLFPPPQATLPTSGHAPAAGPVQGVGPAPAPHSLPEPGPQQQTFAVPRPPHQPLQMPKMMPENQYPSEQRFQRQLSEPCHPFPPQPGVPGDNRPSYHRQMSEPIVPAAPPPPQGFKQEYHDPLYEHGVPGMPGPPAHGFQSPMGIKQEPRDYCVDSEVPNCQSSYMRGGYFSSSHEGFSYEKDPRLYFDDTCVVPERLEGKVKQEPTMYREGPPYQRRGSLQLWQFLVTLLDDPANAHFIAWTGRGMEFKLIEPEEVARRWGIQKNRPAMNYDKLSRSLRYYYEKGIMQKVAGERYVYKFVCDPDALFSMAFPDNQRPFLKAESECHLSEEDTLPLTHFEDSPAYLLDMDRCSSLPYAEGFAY
# Summary of the method: as §1
# ELK4 = target: T4, ELK4 (Homo sapiens, UniProt P28324-2 1-405)
# T4 sequence: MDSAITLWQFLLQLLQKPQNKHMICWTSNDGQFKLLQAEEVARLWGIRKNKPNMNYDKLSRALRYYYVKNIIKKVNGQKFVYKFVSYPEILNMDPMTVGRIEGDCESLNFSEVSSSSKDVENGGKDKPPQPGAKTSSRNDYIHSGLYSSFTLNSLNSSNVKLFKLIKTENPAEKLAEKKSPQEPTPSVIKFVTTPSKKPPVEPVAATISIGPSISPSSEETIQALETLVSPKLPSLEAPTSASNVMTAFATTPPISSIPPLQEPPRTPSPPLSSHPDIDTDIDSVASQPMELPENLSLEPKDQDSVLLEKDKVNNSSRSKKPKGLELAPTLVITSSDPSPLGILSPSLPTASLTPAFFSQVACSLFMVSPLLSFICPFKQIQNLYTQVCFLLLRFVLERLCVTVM
# Summary of the method: as §1
# ETV1 = ETV1 (Homo sapiens, UniProt P50549 1-477)
# Sequence of ETV1 (P50549 whole entry): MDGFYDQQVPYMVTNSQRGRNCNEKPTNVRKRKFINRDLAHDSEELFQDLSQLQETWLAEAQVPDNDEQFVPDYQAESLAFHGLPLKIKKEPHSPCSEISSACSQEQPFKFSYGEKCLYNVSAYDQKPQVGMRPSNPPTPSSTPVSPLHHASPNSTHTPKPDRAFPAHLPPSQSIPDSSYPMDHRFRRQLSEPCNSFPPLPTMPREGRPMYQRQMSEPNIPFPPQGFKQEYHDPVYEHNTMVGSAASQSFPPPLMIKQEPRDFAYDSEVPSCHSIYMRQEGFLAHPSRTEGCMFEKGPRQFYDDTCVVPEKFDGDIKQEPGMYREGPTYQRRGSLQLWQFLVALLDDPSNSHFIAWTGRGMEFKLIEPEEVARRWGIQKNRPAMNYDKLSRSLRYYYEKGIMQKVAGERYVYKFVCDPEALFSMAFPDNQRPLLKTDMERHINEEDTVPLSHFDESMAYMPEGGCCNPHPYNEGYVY
# Summary of the method: as §1
# ERF = target: T5, ERF (Homo sapiens, UniProt P50548 1-548)
# T5 sequence: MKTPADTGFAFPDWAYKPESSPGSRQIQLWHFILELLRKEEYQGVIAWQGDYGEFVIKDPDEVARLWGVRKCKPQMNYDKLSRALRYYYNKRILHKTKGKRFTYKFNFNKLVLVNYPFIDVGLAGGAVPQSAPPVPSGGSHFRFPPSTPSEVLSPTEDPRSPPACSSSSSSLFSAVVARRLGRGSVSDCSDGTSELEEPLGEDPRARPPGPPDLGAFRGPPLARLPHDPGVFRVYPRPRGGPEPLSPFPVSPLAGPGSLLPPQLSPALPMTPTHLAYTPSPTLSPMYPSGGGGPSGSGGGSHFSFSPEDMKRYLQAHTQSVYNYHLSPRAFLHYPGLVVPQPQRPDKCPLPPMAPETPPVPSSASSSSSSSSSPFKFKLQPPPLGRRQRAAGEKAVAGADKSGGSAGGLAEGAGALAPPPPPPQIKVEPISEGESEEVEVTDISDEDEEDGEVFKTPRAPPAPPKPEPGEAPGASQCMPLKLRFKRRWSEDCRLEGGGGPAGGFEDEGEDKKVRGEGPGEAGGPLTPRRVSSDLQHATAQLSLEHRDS
# Summary of the method: as §1
# ETV3L = target: T6, ETV3L (Homo sapiens, UniProt Q6ZN32 1-361)
# T6 sequence: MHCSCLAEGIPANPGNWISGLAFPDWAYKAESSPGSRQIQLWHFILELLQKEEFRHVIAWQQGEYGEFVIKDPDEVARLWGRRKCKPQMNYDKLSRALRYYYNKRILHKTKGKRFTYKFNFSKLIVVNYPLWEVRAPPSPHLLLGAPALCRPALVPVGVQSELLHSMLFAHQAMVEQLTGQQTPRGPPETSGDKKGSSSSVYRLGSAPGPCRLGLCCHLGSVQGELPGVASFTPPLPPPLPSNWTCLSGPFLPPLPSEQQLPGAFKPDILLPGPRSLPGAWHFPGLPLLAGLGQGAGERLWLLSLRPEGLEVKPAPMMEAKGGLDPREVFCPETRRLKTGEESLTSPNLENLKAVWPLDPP
# Summary of the method: as §1
# SPDEF = target: T7, SPDEF (Homo sapiens, UniProt O95238 1-335)
# T7 sequence: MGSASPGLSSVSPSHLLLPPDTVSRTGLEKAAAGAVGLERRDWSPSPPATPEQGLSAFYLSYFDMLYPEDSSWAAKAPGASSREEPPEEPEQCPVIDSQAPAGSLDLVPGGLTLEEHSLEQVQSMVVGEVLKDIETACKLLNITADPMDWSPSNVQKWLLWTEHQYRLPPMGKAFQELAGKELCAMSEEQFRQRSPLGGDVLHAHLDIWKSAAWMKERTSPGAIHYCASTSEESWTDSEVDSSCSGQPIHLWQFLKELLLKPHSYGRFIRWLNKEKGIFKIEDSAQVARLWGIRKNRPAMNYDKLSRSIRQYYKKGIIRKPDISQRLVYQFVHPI
# Summary of the method: as §1
# ETV3 = target: T8, ETV3 (Homo sapiens, UniProt P41162-2 1-143)
# T8 sequence: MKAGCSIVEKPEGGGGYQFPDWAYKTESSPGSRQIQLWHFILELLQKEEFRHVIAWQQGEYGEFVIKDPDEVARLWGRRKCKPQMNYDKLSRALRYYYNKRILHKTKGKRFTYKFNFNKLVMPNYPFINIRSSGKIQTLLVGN
# Summary of the method: as §1
# ETV6 = ETV6 (Homo sapiens, UniProt P41212 1-452)
# Sequence of ETV6 (P41212 whole entry): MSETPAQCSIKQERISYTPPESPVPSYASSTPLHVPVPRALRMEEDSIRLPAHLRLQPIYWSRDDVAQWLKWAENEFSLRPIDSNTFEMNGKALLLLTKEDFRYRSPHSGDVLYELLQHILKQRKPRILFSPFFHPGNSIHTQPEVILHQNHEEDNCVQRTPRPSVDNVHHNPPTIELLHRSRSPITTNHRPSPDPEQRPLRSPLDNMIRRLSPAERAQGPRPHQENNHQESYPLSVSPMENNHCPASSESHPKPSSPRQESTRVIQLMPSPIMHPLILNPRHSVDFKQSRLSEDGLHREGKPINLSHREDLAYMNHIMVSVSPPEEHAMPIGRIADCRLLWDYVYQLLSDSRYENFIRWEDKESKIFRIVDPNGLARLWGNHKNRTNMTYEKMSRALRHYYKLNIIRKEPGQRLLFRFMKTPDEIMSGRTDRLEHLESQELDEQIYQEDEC
# Summary of the method: as §1
sequence,measurement,setting,value
CGTCCA,binding signal,GABPA,"1.04 fold enrichment (6-mer frequency, TF over GST control)"
same,binding signal,ELF1,"1.05 fold enrichment (6-mer frequency, TF over GST control)"
same,binding signal,EHF,"1.02 fold enrichment (6-mer frequency, TF over GST control)"
same,binding signal,SPIB,"1 fold enrichment (6-mer frequency, TF over GST control)"
same,binding signal,ELK3,"1.13 fold enrichment (6-mer frequency, TF over GST control)"
same,binding signal,ETV5,"1.02 fold enrichment (6-mer frequency, TF over GST control)"
same,binding signal,ELK4,"1 fold enrichment (6-mer frequency, TF over GST control)"
same,binding signal,ETV1,"1.08 fold enrichment (6-mer frequency, TF over GST control)"
same,binding signal,ERF,"1.02 fold enrichment (6-mer frequency, TF over GST control)"
same,binding signal,ETV3L,"1.13 fold enrichment (6-mer frequency, TF over GST control)"
same,binding signal,SPDEF,"1.07 fold enrichment (6-mer frequency, TF over GST control)"
same,binding signal,ETV3,"1.03 fold enrichment (6-mer frequency, TF over GST control)"
same,binding signal,ETV6,"1.04 fold enrichment (6-mer frequency, TF over GST control)"
